# From PubChem BioAssay AID1852 (Sanford-Burnham Center for Chemical Genomics, 2009)
# The whole screen tested about 2,500 compounds, of which about 1,100 (44%) were called active. So high a share suggests a set chosen from earlier hits. This is one part of the list. Unmarked numbers belong to inactive results.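 How the source made its calls: active means inhibition above 50% at 4 µM in the single-point screen; inactive means inhibition of 50% or less.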
# Experiment: blockers of TNF-a NF-kB luciferase induction – cell-based, HEK293T NF-kB-Luc, luminescence, selectivity assay for NOD1/NOD2 signaling inhibitor project, primary screen (AID 1852)
# Conditions: TNF-a induced, 14 h, at 4 µM, active compounds read high
row,Structure (SMILES),inhibition
1,CCc1cc(C(=O)NC2CCCN(Cc3ccccc3F)C2)n(C)n1 (stereo unspecified),57.5% (active)
2,CCSc1nsc(NC(=O)Nc2cccc(C(C)=O)c2)n1,30.4%
3,Cc1ccc2c(C(=O)CCl)c(C)[nH]c2c1,83.2% (active)
4,CCCc1cc(NC(=O)CCl)n(-c2ccccc2)n1,40.2%
5,COc1ccc(CCNC(=O)c2cc(=O)c3cc(C)ccc3o2)cc1OC,19.4%
6,O=C(CCc1nnc(-c2ccc(-c3ccccc3)cc2)o1)N1CCCCC1,-6.8%
7,CN(C)S(=O)(=O)N1CCC(Oc2cccc(C(=O)NC3CCCCC3)c2)CC1,20.4%
8,CC(=O)n1cc(N(C(=O)CCl)c2ccc(C)cc2)c2ccccc21,53.1% (active)
9,C/C(=N\NC(=O)c1cc(-c2cccs2)nc2ccccc12)c1ccccn1,106% (active)
10,C/C(=N\NC(=O)c1ccc(CN2CCc3ccccc3C2)cc1)c1ccccc1O,77.8% (active)
11,COc1cc(C(=O)N/N=C(\c2ccccc2)c2ccccn2)cc(OC)c1OC,64% (active)
12,O=C(Nc1nnc(-c2ccc(F)cc2)o1)c1cccc([N+](=O)[O-])c1,89.2% (active)
13,COc1c(F)c(F)c(C(=O)Nc2cccc(Cl)c2N2CCOCC2)c(F)c1F,46.2%
14,O=C(CN1C(=O)c2cccnc2Oc2ccc(Cl)cc21)NC1CCCCCC1,25.9%
15,N#CC(c1cccc(Cl)c1)c1ccc2c(C(F)(F)F)cc(C(F)(F)F)nc2n1 (stereo unspecified),55.7% (active)
16,O=C(Cc1ccc(Br)cc1)Nc1ncc([N+](=O)[O-])s1,23.8%
17,Cc1cc(C(=O)CCl)c(C)n1CCc1ccc(F)cc1,55.6% (active)
18,Cc1c(Cc2ccccc2)c(=O)oc2cc(O)cc(O)c12,-8.9%
19,c1ccc(CN2CCN(c3ncnc4c3[nH]c3ccccc34)CC2)cc1,73.4% (active)
20,CCOc1cc(C)c(Cl)cc1S(=O)(=O)n1nnc2ccccc21,63.8% (active)
21,COc1ccc(-c2nc(CN3CCN(c4ncnc5ccccc45)CC3)c(C)o2)c(OC)c1,23.9%
22,Cc1[nH]n(-c2ncc(-c3ccccc3)s2)c(=O)c1C(c1ccc(Cl)cc1)C(C#N)C#N (stereo unspecified),28.2%
23,Cc1ccc(-n2c(O)c(/C=C3/C(c4ccccc4)=Nc4ccccc43)c(=O)[nH]c2=O)cc1,28.1%

row,Structure (SMILES),inhibition
1,O=C(Nc1ccc(OC(F)F)cc1)Nc1cccc(C(F)(F)F)c1,14.2%
2,CCNC(=O)/C(C#N)=C/c1c(N2CCN(c3cccc(Cl)c3)CC2)nc2c(C)cccn2c1=O,-19.8%
3,O=C1/C(=C/c2cccc([N+](=O)[O-])c2)CCc2ccccc21,-28.5%
4,COC(=O)c1ccccc1NC1=C/C(=N\S(=O)(=O)c2ccc(C(=O)O)cc2)c2ccccc2C1=O,106% (active)
5,Cc1onc(-c2ccccc2)c1C(=O)Nc1ncc([N+](=O)[O-])s1,48.5%
6,CCC(C)N(CC(=O)Nc1cccc(C)c1C)C(=O)CCl (stereo unspecified),85.8% (active)
7,Cc1csc2c(N3CCN(C(=O)Nc4ccc(Cl)c(Cl)c4)CC3)ncnc12,52.5% (active)
8,O=[N+]([O-])c1ccc(O)c(-c2cc(C(F)(F)F)nc(-c3ccccc3)n2)c1,93.6% (active)
9,O=C(N/N=C/c1ccccn1)c1ccc(Cl)c(Cl)c1,101% (active)
10,CCOC(=O)N1CCN(C(=O)c2ccc3c(c2)N(C)C(=O)/C(=C\c2ccc(OCC)c(OC)c2)S3)CC1,21.6%
11,CCN(CC)S(=O)(=O)c1cc(OC)ccc1N=Nc1ccc(O)c2ncccc12,-1.5%
12,CC(=O)c1ccc(NC(=O)c2noc3c2CCC3)cc1,35.4%
13,O=C(NNC(=O)c1ccccc1OCc1ccc(F)cc1)c1ccccc1O,51.1% (active)
14,CCN(CC)S(=O)(=O)c1ccc2[nH]cc(C(=O)NCCC3=CCCCC3)c(=O)c2c1,38.4%
15,Cc1cccc(NC(=O)c2cccc(NS(=O)(=O)c3ccc(Cl)cc3)c2)c1,23.1%
16,COc1ccc(-c2cc(C(F)(F)F)nc(S(C)(=O)=O)n2)cc1OC,89.3% (active)
17,CN(C)c1ccnc2sc(C(N)=O)c(N)c12,83.5% (active)
18,CCCc1nnc(NC(=O)c2nc(S(=O)(=O)Cc3cccc(C)c3)ncc2Cl)s1,61.3% (active)
19,Cc1ccc([N+](=O)[O-])cc1N=Nc1c(-c2ccc([N+](=O)[O-])cc2)[nH]n(C(N)=S)c1=O,80.4% (active)
20,NC(=S)N=Nc1c(O)n(Cc2ccc(Br)cc2)c2ccccc12,-15.1%
21,Cc1oc2c(c1C(=O)NCc1cccnc1)C(=O)c1ccccc1C2=O,97.7% (active)
22,CCOc1ccc(-c2nc(CSCC(=O)N3CCN(c4cccc(OC)c4)CC3)c(C)o2)cc1,49.3%
23,O=C(COc1ccc2c(-c3ccccc3)cc(=O)oc2c1)Nc1ccc(CCO)cc1,44.2%

row,Structure (SMILES),inhibition
1,Cc1ccc(C(=O)Nc2ccccc2N2CCCCC2)cc1[N+](=O)[O-],-17.9%
2,CC(=O)/C=C/n1c(=S)oc2ccccc21,94.2% (active)
3,OCCCNc1ncnc2scc(-c3ccc(Cl)cc3)c12,78.5% (active)
4,COc1ccc(NC(=O)/C(Cl)=C(/Cl)S(=O)Cc2ccc(Cl)cc2)cn1 (stereo unspecified),89% (active)
5,CC1CC(C)CN(C(=O)CSc2nc(Cc3cccs3)nc3ccccc23)C1 (stereo unspecified),-34.3%
6,C/C(=N\NC(=O)c1cccc2ccccc12)c1ccccn1,103% (active)
7,COc1ccc(-n2c(C)c([N+](=O)[O-])c3ccc(O)c(CN(C)C)c32)cc1,84.4% (active)
8,CCS(=O)(=O)c1ccc2oc(SCC(=O)NC3CCCC(C)C3C)nc2c1 (stereo unspecified),15.3%
9,O=C(c1ccc(S(=O)(=O)c2ccccc2Cl)c([N+](=O)[O-])c1)N1CCN(Cc2ccccc2)CC1,56.1% (active)
10,Cc1ccc(OCCN2CCN(c3ncnc4sc(C)c(C)c34)CC2)cc1,63% (active)
11,N=C1SC(c2ccccc2)C(=O)N1c1ncc(Cc2ccccc2Cl)s1 (stereo unspecified),106% (active)
12,Cc1ccc(NC(=O)c2nc(S(=O)(=O)Cc3ccccc3C)ncc2Cl)cc1C,5.2%
13,COc1cc(/C=C2/C(=O)NN(c3cccc(Cl)c3)C2=O)cc(Br)c1O,0.8%
14,Cc1nc(SCCC(=O)O)c2cc(-c3ccccc3)sc2n1,48.4%
15,CCN1/C(=C/c2cccc[n+]2C)Sc2ccc(OC)cc21,50.4% (active)
16,CCc1nnc(NC(=O)c2ccc(Cl)c(S(=O)(=O)N3CCc4ccccc4C3)c2)s1,31.8%
17,Cc1cc(OCC(=O)Nc2ccncc2)cc(C)c1Br,34.4%
18,Cc1ccc(NC(=O)CSc2nc(C)c(Cc3ccccc3)c(=O)[nH]2)cc1,20%
19,COc1ccc(Nc2ncnc3ccc(Br)cc23)cc1OC,64.4% (active)
20,O=C(N/N=C/c1ccc([N+](=O)[O-])o1)c1ccccc1-n1cccc1,45.7%
21,O=C(COc1ccc(Cl)cc1)Nc1nc(-c2ccncc2)cs1,20.3%
22,O=C(CCl)Nc1ccccc1Sc1ccc(Cl)cc1,33.5%
23,CCOc1cc(/C=C(/C#N)c2ccc(Cl)cc2)cc(Cl)c1OCC(=O)O,90.7% (active)

row,Structure (SMILES),inhibition
1,O=C(c1ccc(Cn2c(=S)[nH]c3ccccc3c2=O)cc1)N1CCN(c2ccccn2)CC1,17.4%
2,COC(=O)c1ccc2nc(Nc3nc4ccc(F)cc4s3)sc2c1,0%
3,COc1cccc(/C=N/NC(=O)c2ccc(-c3ccccc3)cc2)c1O,70% (active)
4,Cc1ccc(NC(=O)c2ccccc2NS(=O)(=O)c2ccc(Cl)s2)cc1,71.2% (active)
5,COc1cccc2sc(Nc3nc(-c4ccccn4)cs3)nc12,102% (active)
6,CN(C)Cc1c(C(=O)N/N=C/c2cccc(OCc3c(F)cccc3Cl)c2)nnn1-c1nonc1N,74% (active)
7,O=c1c2cc(Cl)ccc2nc(-c2ccc(Cl)c(Cl)c2)n1O,74.1% (active)
8,Fc1cccc(NC(=S)NNc2c3ccccc3nc3ccccc23)c1,20.7%
9,C/C(=N\NC(=O)c1ccc2c(c1)OCCO2)c1ccccc1,14%
10,Clc1ccccc1C1=Nn2c(nnc2-c2ccncc2)SC1,84.4% (active)
11,O=[N+]([O-])c1cc(Cl)c(O)c2ncccc12,102% (active)
12,COc1ccc(OC)c(/C=C/c2ccc3cccc(O)c3n2)c1,105% (active)
13,COC(=O)C(=Cc1ccc(OCc2ccc([N+](=O)[O-])cc2)c(OC)c1)C(=O)OC,18%
14,Cc1ccc(NC(=O)c2cc(=O)c3ccccc3o2)cc1S(=O)(=O)N1CCCCC1,23.9%
15,O=C(Nc1ccc(S(=O)(=O)N2CCOCC2)cc1)c1cc(-c2cc(Cl)ccc2O)n[nH]1,-2.1%
16,O=C(NC(=S)N1CCN(c2ccc(C(F)(F)F)cc2[N+](=O)[O-])CC1)c1cccs1,101% (active)
17,CCOc1ccc(S(=O)(=O)Nc2cnc3ccccc3c2)cc1,81.5% (active)
18,Cc1[nH]n(-c2ccccc2)c(=O)c1/C=N/NC(=O)c1cccc(F)c1,-0.8%
19,CC1CCc2c(sc(NC(=O)c3cccs3)c2C(=O)O)C1 (stereo unspecified),-35.7%
20,Cc1nc(Sc2ccc(Br)cc2)c(C#N)c(C)c1[N+](=O)[O-],-8.7%
21,Cc1ccc(Nc2c([N+](=O)[O-])c(=O)oc3ccccc23)cc1C,6.4%
22,COc1ccc2cc3c(N)nn(C(=O)c4ccc(F)cc4)c3nc2c1,60.6% (active)
